# Compound activity from PubChem.
# Rows were chosen to be rich in hits. Some 11% of all compounds tested hit in one or more screens of this group.
# 12-hLO inh: qHTS Assay for Inhibitors of 12-hLO (12-human lipoxygenase); 0.12% of 150,000 active; Potency, µM (doses to about 57.1 µM), inactives show at the highest dose activity change, negative = inhibition, actives largely listed as inhibitors; purified 12-hLO, xylenol orange hydroperoxide absorbance; Polyunsaturated fatty acid lipoxygenase ALOX12 (Homo sapiens), P18054; active means well fitted curve in the direction sought with a large enough effect; inconclusive means small, poorly fitted or top-dose-only effect, or another doubt; inactive means no such curve, though single readings can be large; an effect the other way counts as inactive or inconclusive; further: potency means the concentration at half of the fitted maximal effect; nearly all actives have a fitted effect of over 55% in size
# Target sequence (P18054 whole entry, looked up): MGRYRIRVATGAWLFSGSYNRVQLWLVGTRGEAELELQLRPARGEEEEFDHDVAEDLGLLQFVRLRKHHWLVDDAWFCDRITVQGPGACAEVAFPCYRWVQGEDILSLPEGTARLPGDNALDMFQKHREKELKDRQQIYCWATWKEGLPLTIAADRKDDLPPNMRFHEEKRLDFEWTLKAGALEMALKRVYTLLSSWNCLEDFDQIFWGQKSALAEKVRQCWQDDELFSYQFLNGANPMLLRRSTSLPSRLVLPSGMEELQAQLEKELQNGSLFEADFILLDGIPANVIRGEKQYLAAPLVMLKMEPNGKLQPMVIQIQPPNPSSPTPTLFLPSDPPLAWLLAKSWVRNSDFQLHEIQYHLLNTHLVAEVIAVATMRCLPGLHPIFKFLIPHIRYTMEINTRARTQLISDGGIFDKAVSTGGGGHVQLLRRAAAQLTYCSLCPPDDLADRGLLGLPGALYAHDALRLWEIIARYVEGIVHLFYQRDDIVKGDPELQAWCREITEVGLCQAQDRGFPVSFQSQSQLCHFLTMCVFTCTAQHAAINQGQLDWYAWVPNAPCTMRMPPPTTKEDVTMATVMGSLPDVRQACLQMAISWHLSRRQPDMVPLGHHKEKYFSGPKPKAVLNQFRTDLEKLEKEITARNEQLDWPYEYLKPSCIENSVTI
#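 150 nM 12hLO, 25 mM Hepes pH 7.0 + 0.01% Triton X-100; cpd preinc 15 min RT; 40 uM arachidonic acid, 30 min RT; Fe-XO 30 min; A573/A405 ratio as read-out.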
# IMPase Li inh: qHTS Assay for Identifying the Cell-Membrane Permeable IMPase Inhibitors: Potentiation with Lithium; CHO-M1 cells, IP1 TR-FRET (IP-One), carbachol + lithium; 0.35% of 210,000 active; Potency, µM (top dose mostly 59.4 µM), for the others: top-dose activity, negative = IMPase inhibition, most hits filed as inhibitors; active means well fitted curve in the direction sought with a large enough effect; inconclusive means small, poorly fitted or top-dose-only effect, or another doubt; inactive means no such curve, though single readings can be large; an effect the other way counts as inactive or inconclusive;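 further: IP1 builds up when IMPase is blocked and the TR-FRET signal falls; potency means the concentration at half of the fitted maximal effect; plate controls were basal vehicle for no effect and high inhibitor control for full effect; nearly all actives have a fitted effect of over 50% in size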
#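 CHO cells stably expressing M1 receptor (2000/well) were cultured 16–30 h, then exposed to compounds with a small lithium addition for 30 min at 37C. IP1 was measured by TR-FRET competition; AC50 from Hill fits.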
# HPGD inh: qHTS Assay for Inhibitors of HPGD (15-Hydroxyprostaglandin Dehydrogenase); 15-hydroxyprostaglandin dehydrogenase [NAD(+)] (Homo sapiens), P15428; purified HPGD, NADH fluorescence kinetic, PGE2 substrate; Potency, µM, inactives show at the top dose activity change, negative = inhibition, most hits filed as inhibitors; 4.3% of 150,000 active; further: potency means the concentration at half of the fitted maximal effect
#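 20 nM HPGD preincubated 15 min at room temperature with compound in 50 mM Tris-HCl pH 8, 0.01% Tween 20. Started with 1 mM NAD+ and 30 uM prostaglandin E2; NADH fluorescence (360/450 nm) read 5 times over 30-s intervals, last minus first.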
# PNC assembly inh: High Content Assay for Compounds that inhibit the Assembly of the Perinucleolar Compartment; PC3M PTB-GFP, PNC prevalence imaging, 16 h; active compounds read low; activity change (PNC), negative = inhibition, % at 10 µM; 3.1% of 140,000 active;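 active means readout at or below -70, meaning at least 70% loss of cells showing the perinucleolar compartment, a nuclear body marking cancer cells; inconclusive means readout between -30 and a set limit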;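 further: plate controls were DMSO wells for no effect and camptothecin positive control wells for full effect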
#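 PC3M cells stably expressing PTB-GFP, 750–1000 cells/well, treated 16 h at 37 °C with compound (23 nl of library stock), in duplicate. After paraformaldehyde fixation and Hoechst stain, imaged at 20x; PNC prevalence scored by image analysis.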
# ALDH1A1 block: qHTS Assay for Inhibitors of Aldehyde Dehydrogenase 1 (ALDH1A1); Aldehyde dehydrogenase 1A1 (Homo sapiens), P00352; Purified ALDH1A1, NADH fluorescence, propionaldehyde substrate; Potency, µM (doses to about 75.3 µM), inactives show at the top dose activity, negative = inhibition, hits mostly inhibitors; 7.3% of 220,000 active;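 further: potency means the concentration at half of the fitted maximal effect; plate controls were no enzyme wells and a reference inhibitor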
# IMPase inh: qHTS Assay for Identifying the Cell-Membrane Permeable IMPase Inhibitors | 120,000 tested, under 10 active | inhibition (IP1 accumulation), % at 46.1 µM | Inositol monophosphatase 1 (Rattus norvegicus), P97697 | CHO-M1 cells, IP1 accumulation, HTRF TR-FRET ratio; active means well fitted curve in the direction sought with a large enough effect in the signal ratio, not every such curve was filed as active; inconclusive means small, poorly fitted or top-dose-only effect, or a change in a side signal; inactive means no such curve, though single readings can be large or run the other way; the % refers to the signal ratio;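 further: cells stimulated with carbachol in lithium chloride buffer; plate controls were DMSO basal wells for no effect and reference inhibitor wells for full effect; higher means more IMPase inhibition seen as more IP1 and lower FRET ratio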
#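 Carbachol-driven Gq signalling in CHO-M1 cells (2000/well) generates IP1. Compounds that block IMPase raise IP1 and so reduce the FRET signal from Eu-anti-IP1 and d2-IP1 after a 10 min room-temperature lysis.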
# Active calls of the source: *; ? = inconclusive; . = no result given; [ ] = remark or other dose. Unless noted, the call rests on the fitted dose curve; in most records, active means well fitted inhibition curve with a large enough effect (not every such curve was filed as active); inconclusive means small, poorly fitted or top-dose-only effect, or another doubt; inactive means no such curve, though single readings can be large or run the other way. Unless noted, on the % scale 0 is the no-effect control and ±100 the full control effect.
SMILES,12-hLO inh,IMPase Li inh,HPGD inh,PNC assembly inh,ALDH1A1 block,IMPase inh
O=C(N/N=C/c1ccsc1)c1cc(-c2ccncc2)nc2ccccc12,-4.3%,-7.7%,-8.1%,-113.8*,-8.9%,.
COc1ccc2oc(-c3ccc(O)cc3)cc(=O)c2c1,1.5%,-11.7%,?,.,?,0.0
Cc1ccc(-n2c(C)cc(/C=N/NC(=O)c3ccncc3)c2C)cc1C,.,9.1%,.,.,?,.
Cc1ccc(CNC(=O)c2ccc(CNc3c(N4CCCC4)c(=O)c3=O)cc2)cc1,-4.5%,2.9%[38.3 µM],14.1µM*,5.5,?,0.4
CCc1ccc(NC(=O)C2CCN(S(=O)(=O)c3c(C)[nH]c(=O)[nH]c3=O)CC2)cc1,-15.4%,2.7%[38.3 µM],-3.2%,71.0,16.0%,3.2
Cc1c(C(=O)N/N=C/c2ccccc2)[nH]c2ccc(Cl)cc12,0.7%,12.2%,-7.8%,-11.5,-6.3%,-0.4
CCn1c(NC(=O)c2ccc(C)cc2)c2ccccc2nc1=O,6.2%,0.0%,0.5%,-90.4*,3.1%,-1.0
CO[C@@H]1COC(=O)[C@@H](CCSC)NC(=O)C/C=C\[C@@H](C)COC(=O)CCC[C@H]1C,.,.,.,.,4.1%[13.5 µM],.
Cc1nc(-c2cccc(S(=O)(=O)N3CC(C)OC(C)C3)c2)cs1 (centres undefined),-1.1%,0.4%[38.3 µM],-6.8%,43.6,2.9%,-15.6
Fc1ccc(CN2CCCCCCC2)cc1F,-1.4%,34.9%[38.3 µM],-5.6%,?,17.8µM*,0.6
O=C(c1cc(O)c(O)c([N+](=O)[O-])c1)c1ccccc1F,-29.6%,5.3%,14.1µM*,.,12.6µM*,-5.3
S=c1[nH]nc(-c2cccnc2)n1/N=C/C=C/c1ccccc1,-2.2%,-0.5%,12.6µM*,?,-15.7%,.
CC(C)CO/N=C1/C[C@@H](O)[C@@H](O)[C@@H]2[C@@H]3C(=O)N(C4CCCCC4)C(=O)[C@H]3CC[C@H]12,.,.,.,.,-1.8%[13.5 µM],.
O=C(C1CCC(CNS(=O)(=O)c2cccs2)CC1)N1CCCCC1 (centres undefined),-2.2%,20.5%[38.3 µM],3.16µM*,?,?,-7.0
COc1cccc(N2CCN(c3ncnc4c3[nH]c3ccc(F)cc34)CC2C)c1 (centres undefined),-6.8%,31.6%[38.3 µM],-17.3%,68.8,-5.9%,14.9
COc1ccc(-c2nnc(SCC(=O)Nc3ccc4c(c3)OCCO4)n2N)cc1OC,-4.9%,-9.1%[38.3 µM],5.5%,-8.5,4.9%,2.4
Cc1ccc(C(=O)c2oc3ccccc3c2NC(=O)Cc2ccccc2)cc1,.,.,.,.,.,-12.4
COc1ccc(/C=C/C(=O)c2nc3ccccc3n2CC(=O)c2ccc(OC)cc2)cc1,-8.5%,0.9%[38.3 µM],-17.6%,-17.7,15.8µM*,1.8
CCOc1ccc(C(=O)NCc2ccco2)cc1,2.4%,2.4%[38.3 µM],28.2µM*,10.4,?,4.0
COC(=O)[C@@]1(Cc2ccc(OC)cc2)[C@H]2c3cc(C(=O)N4CCCC4)n(Cc4cc(C)n(C)n4)c3C[C@H]2CN1C(=O)c1ccccc1,-3.0%,-9.7%,-9.0%,.,3.2%,.
Cn1sc(NC(=O)c2ccc(Cl)cc2)nc1=O,4.8%,2.2%[38.3 µM],?,-8.3,22.4µM*,-6.5
Cc1cccn2cc(CNC(=O)C3CCCCC3)nc12,2.9%,-2.2%,?,-100.0*,2.5%,6.1
Cc1ccc(N)c2c1OCCC2=O,-0.9%,-5.2%,-6.4%,-117.9*,-6.2%,.
Fc1ccccc1Cc1cn2cc(-c3ccc(Cl)cc3)nc2s1,.,.,.,.,.,2.0
O=C1C2C3C=CC(C3)C2C(=O)N1/N=C/c1cn(Cc2ccccc2)c2ccccc12 (centres undefined),-4.8%,-11.3%[38.3 µM],-5.5%,27.1,10.0%,6.6
SMILES,12-hLO inh,IMPase Li inh,HPGD inh,PNC assembly inh,ALDH1A1 block,IMPase inh
O=C(OCC(=O)N1CCN(c2ccccc2)CC1)c1ccc2ccccc2n1,-1.2%,-2.3%[38.3 µM],-7.4%,2.8,8.91µM*,6.0
FC(F)C(F)(F)C(F)(F)C(F)(F)c1cc(-c2ccccc2)n[nH]1,-18.7%,50.1%[38.3 µM],15.8µM*,-3.8,4.1%,6.0
CCc1ccc(/C(C)=N\Nc2ccc([N+](=O)[O-])cc2)cc1,-12.3%,3.4%[38.3 µM],-4.5%,7.2,-3.1%,17.4
O=C(NC(=S)N1CCN(C/C=C/c2ccccc2)CC1)c1ccc(Cl)nc1,.,.,.,.,17.8µM*,.
Cc1cccc(NC(=S)NNC(=S)NCc2ccccc2)c1,-22.1%,26.9%[38.3 µM],?,20.2,1.58µM*,3.9
C[C@H](N)CCCC(C)(C)O,1.0%[25.6 µM],-1.7%,-6.7%,.,7.7%[20.9 µM],0.0[20.6 µM]
Cn1c(=O)c2cc(S(=O)(=O)NC(C(=O)NC3CCCCC3)c3ccccc3)ccc2n(C)c1=O (centres undefined),6.6%,-6.3%[38.3 µM],-9.7%,-5.5,-7.1%,-12.4
CCOC(=O)N1CCN(C(=O)C2CCN(Cc3ccc(O)c(OCC)c3)CC2)CC1,.,3.6%,.,.,?,.
O=C1CC(NN2CCCCC2)C(=O)N1c1ccccc1 (centres undefined),.,3.9%,.,.,?,.
Cc1ccc(C(=O)Nc2ccc3c(c2)CCC3)o1,-7.7%,38.3%[38.3 µM],22.4µM*,24.5,17.8µM*,?
CC1CC[C@]2(CO)CC[C@]3(C)C(=CCC4[C@@]5(C)CCC(O)C(C)(C)C5CC[C@@]43C)C2C1C (some centres undefined),-2.6%,-1.6%,-11.8%,.,2.7%,.
COc1ccc2nc(NC(=O)CSc3nnnn3C)sc2c1,.,10.2%,.,.,4.9%,.
CCCCN1CC[C@@H]2C=CC[C@H](C(=O)OC)[C@@H]2C1=O,-4.1%[0.00818 µM],3.8%,-2.2%,.,-0.6%[120 µM],.
COc1ccccc1-n1cnnc1SCC(=O)Nc1ncc(Cl)cc1Cl,2.4%,-3.6%[38.3 µM],-4.3%,?,4.47µM*,4.9
O=C1C2C3C=CC(C2C(=O)N1C1CCCCC1)C1C2C(=O)N(C4CCCCC4)C(=O)C2C31 (centres undefined),1.2%,-3.6%,3.3%,-1.5,1.41µM*,-8.1
O=C(O)CC[C@@H](NC(=O)c1ccccc1C(=O)O)C(=O)O,0.5%,.,.,.,.,6.8
CCCC(=O)Nc1nc(C)c(-c2csc(Nc3ccc(Cl)cc3)n2)s1,?,8.2%[38.3 µM],-14.4%,8.1,?,8.6
O=C(COc1ccc(Cl)cc1[N+](=O)[O-])N1CCCCCC1,.,9.5%,.,.,3.6%,.
Cc1ccc(SCCC(=O)NCC2CCCO2)cc1 (centres undefined),-0.8%,7.6%,15.8µM*,-115.3*,-12.8%,-0.1
O=C(CSc1nnc(SCc2ccccc2)s1)N/N=C/C=C\c1ccco1,-3.2%,-4.2%,15.8µM*,-12.4,17.8µM*,-2.2
